Among the test systems are DU-145 prostate; K-562 leukemia; MALME-3M melanoma; MDA-MB-231 breast; RXF 393 renal; SF-268 CNS; SF-295 CNS; SF-539 CNS; UACC-257 melanoma; M14 melanoma; HCT-15 colon; HT29 colon; SNB-75 CNS; SNB-19 CNS; U251 CNS; PC-3 prostate; SK-MEL-5 melanoma; UACC-62 melanoma; LOX IMVI melanoma; SK-MEL-28 melanoma.
Holding throughout (test): NCI-60 one-dose screen, 48 h (100 = growth as untreated, 0 = no growth, -100 = all killed)
What all share (conditions): 10 µM unless noted

Consider ten compounds from PubChem BioAssay (NCI).

Structures are written as SMILES. About 83,000 compounds went through this panel and 20% of them were active in at least one assay; those are over-represented in the sample as a whole.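 For each line, cells grew in 96-well plates with the test compound present at a single concentration for 48 hours.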 Unmarked numbers belong to inactive results. Active and inactive are the calls of the source. The calls were made as follows: active = growth percent below 10; inactive = the rest.

In the case of `O=S(=O)(Nc1ccc2ccccc2c1)N1CCCCC1`, the growth in the assay with DU-145 prostate was 78.4%; in the assay with K-562 leukemia it was 41.4%; in the assay with MALME-3M melanoma it was 63.3%; in the assay on MDA-MB-231 breast, 71.8%; in the assay with RXF 393 renal, 68.3%; in the assay on SF-268 CNS, 61.3%. Further, the growth was 64% in the assay with SF-295 CNS; 70.2% with SF-539 CNS; 61.1% in the assay with UACC-257 melanoma; 38.6% with M14 melanoma; 40.6% in the assay on HCT-15 colon; 40.9% in the assay on HT29 colon. In addition, the growth in the assay on SNB-75 CNS was 52%; in the assay with SNB-19 CNS, 90.2%; in the assay with U251 CNS, 57.2%; in the assay with PC-3 prostate, 61%; with SK-MEL-5 melanoma, 59.8%; with UACC-62 melanoma it was 56%. The growth in the assay on LOX IMVI melanoma is 51.8%; in the assay on SK-MEL-28 melanoma, 73.6%.

Consider `N=C(N)c1ccc(NCCNc2ccc(C(=N)N)cc2)cc1`, for which the growth with DU-145 prostate is 106%; in the assay with K-562 leukemia, 82.1%; in the assay on MALME-3M melanoma, 100%; in the assay on MDA-MB-231 breast it was 87.3%; in the assay on RXF 393 renal, 98.3%; in the assay on SF-268 CNS, 113%. Further, the growth in the assay with SF-295 CNS is 66.3%; with SF-539 CNS, 84.7%; in the assay on UACC-257 melanoma, 62.3%; with M14 melanoma, 125%; with HCT-15 colon it was 90.6%; with HT29 colon, 103%. Further, the growth in the assay on SNB-75 CNS was 101%; with SNB-19 CNS, 116%; with U251 CNS, 89.8%; in the assay on PC-3 prostate, 123%; with SK-MEL-5 melanoma, 82%; in the assay on UACC-62 melanoma, 81.8%. The growth in the assay on LOX IMVI melanoma is 86.8%; in the assay on SK-MEL-28 melanoma, 114%.

Regarding `CC(=O)c1ccc(Br)c([N+](=O)[O-])c1`, the growth in the assay on DU-145 prostate was 113%; with K-562 leukemia, 89.7%; with MALME-3M melanoma it was 98.6%; with MDA-MB-231 breast it was 117%; with RXF 393 renal, 113%; with SF-268 CNS, 117%. For the same compound, the growth with SF-295 CNS is 96.9%; with SF-539 CNS, 107%; in the assay with UACC-257 melanoma, 111%; in the assay with M14 melanoma, 97.2%; in the assay with HCT-15 colon, 104%; in the assay on HT29 colon, 98%. In addition, the growth with SNB-75 CNS was 92.7%; with SNB-19 CNS, 98.7%; with U251 CNS it was 104%; with PC-3 prostate, 104%; in the assay on SK-MEL-5 melanoma, 99.9%; in the assay on UACC-62 melanoma it was 111%. Moreover, the growth is 90% in the assay with LOX IMVI melanoma and 118% in the assay on SK-MEL-28 melanoma.

Consider `CC(=O)Oc1ccccc1C(=O)Nc1ncc([N+](=O)[O-])s1`, for which the growth is 32.1% with DU-145 prostate; -8.68% (active) in the assay with K-562 leukemia; -10.6% (active) in the assay on MALME-3M melanoma; 26.9% in the assay on MDA-MB-231 breast; 54.5% in the assay with RXF 393 renal; 18.7% in the assay on SF-268 CNS. In addition, the growth in the assay with SF-295 CNS was 9.28% (active); in the assay on SF-539 CNS, 39.5%; in the assay with UACC-257 melanoma, 39.2%; in the assay on M14 melanoma it was 14.6%; in the assay on HCT-15 colon it was 32.3%; in the assay on HT29 colon, 44.9%. For the same compound, the growth in the assay on SNB-75 CNS was 46.4%; in the assay with SNB-19 CNS, 41.7%; in the assay on U251 CNS it was 39.2%; in the assay on PC-3 prostate, 10.1%; with SK-MEL-5 melanoma, 22.8%; in the assay with UACC-62 melanoma it was 1.31% (active). The growth is 23.4% in the assay on LOX IMVI melanoma and 49.3% in the assay with SK-MEL-28 melanoma.

For the compound `O=C1Nc2ccccc2/C1=C\c1nc(C2CCN(S(=O)(=O)c3ccc(F)cc3)CC2)n2ccccc12`, the growth in the assay with DU-145 prostate was 57.1%; with K-562 leukemia it was 56.9%; in the assay on MALME-3M melanoma, 3.9% (active); in the assay with MDA-MB-231 breast, 32.8%; in the assay with RXF 393 renal, 16.6%; in the assay on SF-268 CNS it was 14.2%. Further, the growth in the assay on SF-295 CNS is 46.5%; with SF-539 CNS, 27.4%; in the assay with UACC-257 melanoma, 72%; in the assay with M14 melanoma it was 61.5%; in the assay on HCT-15 colon, 90.5%; in the assay with HT29 colon it was 67.7%. Besides, the growth in the assay on SNB-75 CNS was -10.4% (active); in the assay with SNB-19 CNS, -6.15% (active); in the assay on U251 CNS it was 41.3%; with PC-3 prostate it was 65.6%; with SK-MEL-5 melanoma, 75.3%; in the assay with UACC-62 melanoma, 39.1%. The values for the growth in the assay with LOX IMVI melanoma and in the assay with SK-MEL-28 melanoma were 49.2% and 60.3%, respectively.

Consider `O=C1Nc2ccc(Cl)cc2/C1=C\c1c(-c2ccc(F)cc2)nc2ccccn12`, for which the growth in the assay on DU-145 prostate is -19% (active); in the assay with K-562 leukemia it was -39.5% (active); in the assay on MALME-3M melanoma, 16.6%; in the assay on MDA-MB-231 breast, 45.9%; in the assay on RXF 393 renal, -13.4% (active); in the assay with SF-268 CNS, 5.15% (active). Also, the growth in the assay on SF-295 CNS was -41% (active); in the assay with SF-539 CNS, -31.2% (active); with UACC-257 melanoma, 75.6%; in the assay with M14 melanoma, -9.52% (active); with HCT-15 colon, 21.4%; in the assay with HT29 colon, 0.999% (active). For the same compound, the growth in the assay with SNB-75 CNS was -49.4% (active); in the assay with SNB-19 CNS, 41.6%; with U251 CNS it was 23.2%; in the assay on PC-3 prostate, 18.8%; in the assay with SK-MEL-5 melanoma, -28.4% (active); with UACC-62 melanoma, 7.95% (active). In addition, the growth in the assay on LOX IMVI melanoma is -30.1% (active); in the assay on SK-MEL-28 melanoma it was 6.38% (active).

For `CC(C)c1cccc(C#N)c1`, the growth was 104% in the assay with DU-145 prostate; 109% in the assay on K-562 leukemia; 113% with MALME-3M melanoma; 102% with MDA-MB-231 breast; 102% in the assay on RXF 393 renal; 107% in the assay with SF-268 CNS. Also, the growth in the assay with SF-295 CNS is 107%; in the assay on SF-539 CNS, 109%; with UACC-257 melanoma, 93.4%; in the assay on M14 melanoma, 95.2%; in the assay on HCT-15 colon it was 113%; with HT29 colon, 104%. In addition, the growth with SNB-75 CNS is 83.7%; with SNB-19 CNS, 99%; with U251 CNS it was 94.8%; with PC-3 prostate, 85.5%; with SK-MEL-5 melanoma, 92.3%; in the assay on UACC-62 melanoma, 102%. In addition, the growth in the assay with LOX IMVI melanoma was 95.3%; in the assay on SK-MEL-28 melanoma, 105%.

With `CCN(CC)c1ccc(/C=N/NC(=O)C[N+](C)(C)C)cc1`, the growth with DU-145 prostate is 113%; in the assay on K-562 leukemia it was 54.3%; in the assay with MALME-3M melanoma, 92.6%; with MDA-MB-231 breast, 119%; in the assay on RXF 393 renal, 112%; in the assay with SF-268 CNS, 110%. The growth was 109% with SF-295 CNS; 110% in the assay with SF-539 CNS; 104% with UACC-257 melanoma; 110% in the assay on M14 melanoma; 101% in the assay on HCT-15 colon; 103% in the assay on HT29 colon. Moreover, the growth in the assay on SNB-75 CNS was 93.8%; in the assay with SNB-19 CNS it was 113%; in the assay with U251 CNS, 102%; in the assay with PC-3 prostate, 95.7%; in the assay on SK-MEL-5 melanoma, 104%; in the assay on UACC-62 melanoma, 101%. Moreover, the growth with LOX IMVI melanoma was 97%; with SK-MEL-28 melanoma, 108%.

In the case of `COc1ccc(C(=O)OC2C(OC3C(O)COC(O[C@H]4C[C@H]5[C@@H]6CC=C7C[C@@H](O)CC[C@]7(C)[C@H]6CC[C@]5(C)[C@H]4[C@H](C)C(=O)CCC(C)C)C3OC(=O)C(C)C)OCC(O)C2O)cc1` (stereo not given in full), the growth was 38.4% in the assay with DU-145 prostate; -29.8% (active) with K-562 leukemia; 6.67% (active) in the assay on MALME-3M melanoma; 36.5% in the assay with MDA-MB-231 breast; -59.4% (active) with RXF 393 renal; -9.13% (active) in the assay on SF-268 CNS. In addition, the growth in the assay on SF-295 CNS is -60.5% (active); in the assay on SF-539 CNS, -66.2% (active); in the assay on UACC-257 melanoma, -50% (active); in the assay on M14 melanoma, -61.4% (active); in the assay on HCT-15 colon, -8.16% (active); in the assay with HT29 colon it was 12.1%. The growth is 21.4% in the assay with SNB-75 CNS; 27.8% in the assay on SNB-19 CNS; 2.54% (active) with U251 CNS; 2.36% (active) in the assay with PC-3 prostate; -36.3% (active) in the assay with SK-MEL-5 melanoma; -35.6% (active) in the assay with UACC-62 melanoma. Moreover, the growth in the assay on LOX IMVI melanoma is -17.5% (active); with SK-MEL-28 melanoma, -49.6% (active).

With `Clc1cc(Cl)cc(-c2cnc3nonc3n2)c1`, the growth with DU-145 prostate is 97.9%; in the assay on K-562 leukemia, 79%; with MALME-3M melanoma it was 76.9%; with MDA-MB-231 breast, 89.7%; in the assay on RXF 393 renal, 108%; in the assay on SF-268 CNS, 93.5%. Further, the growth with SF-295 CNS is 99.8%; with SF-539 CNS it was 107%; with UACC-257 melanoma, 89.9%; in the assay on M14 melanoma, 90.2%; with HCT-15 colon, 64.4%; with HT29 colon it was 92.8%. For the same compound, the growth in the assay on SNB-75 CNS is 99%; in the assay on SNB-19 CNS it was 93.4%; in the assay with U251 CNS, 106%; in the assay with PC-3 prostate it was 90.9%; in the assay on SK-MEL-5 melanoma, 107%; with UACC-62 melanoma it was 83.1%. In addition, the growth was 95% with LOX IMVI melanoma and 91.5% in the assay on SK-MEL-28 melanoma.
